Laboratory results as given in PubChem BioAssay.
A number with no mark means an inactive call. Unless noted, the rule behind the calls is not given here.

assay: P. aeruginosa biofilm formation inhibitors, primary screen, strain PAO1, LB-PBS medium, absorbance 600 nm (AID 1176); settings: P. aeruginosa PAO1 growth/biofilm, A600, 12 h; higher = more signal
Note: test concentration not given here.

| Structure (SMILES) | z-score |
| --- | --- |
| CO[C@H]1O[C@H](CO)[C@@H](OC(=O)Nc2ccccc2-c2ccccc2)[C@H](OC(=O)Nc2ccccc2)[C@H]1OC(=O)Nc1ccccc1 | 2.11 |
| O=C1c2ccccc2[C@@]2(Cc3ccccc3N(Cc3ccccc3)C2=O)[C@H](c2ccc(CO)cc2)N1Cc1ccccc1Cl | -0.425 |
| CCCNC(=O)[C@@]1(c2ccc([N+](=O)[O-])cc2)CC(=O)N(C(C)C)[C@@H]1c1ccc(CO)cc1 | 0.373 |
| [N-]=[N+]=Nc1ccccc1C[C@@]1(C(=O)NCC(O)CO)N=C(c2ccc(OCCCO)cc2)O[C@@H]1c1ccccc1 (some centres undefined) | -0.456 |
| CC(C)C[C@@H]1NC(=O)[C@@H]2C[C@H](C(=O)NCCCCCCNC(=O)CS)[C@H](c3cccc(OCCO)c3)N2C1=O | 0.863 |
| CC(=O)NCCCC[C@@H]1NC(=O)[C@H]2C[C@@H](C(=O)NCCCCCCNC(=O)CS)[C@@H](c3cccc(OCCO)c3)N2C1=O | 0.339 |
| O=C1[C@@H]2[C@@H](CC(COc3ccccc3)=C([C@H](O)CCc3ccccc3)[C@@H]2CO)C(=O)N1Cc1ccccc1 | 0.258 |
| O=C(NCC(O)CO)[C@@]1(CCS(=O)(=O)c2ccccc2)N=C(c2ccc(OCCCO)cc2)O[C@H]1c1ccccc1 (some centres undefined) | 0.618 |
| CN(C)c1ccc(C(O)C2C=CC3C(=O)N(Cc4ccccc4)C(=O)C3N2n2cnnc2)cc1 (centres undefined) | 1.77 |
| COCCOC(=O)N1C(=O)[C@@]2(c3cc(C#CCC(C(=O)OC)C(=O)OC)ccc31)[C@H](C(=O)Nc1nc3ccccc3s1)[C@H]1C(=O)O[C@H](c3ccccc3)[C@H](c3ccccc3)N1[C@@H]2c1ccc(OCCO)cc1 | 2.54 |

assay: S. cerevisiae RM11-1a growth modifiers, primary screen, strain RM11-1a, OD600, basal, 24 h (AID 1177); settings: OD600, 24 h, higher = more signal, called active from +8 up or from −8 down;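 note: cultures grown under basal conditions with no added stressor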

| Structure (SMILES) | z-score |
| --- | --- |
| CCCC[C@H]1OB(O)C[C@H]2C1=C(COc1ccccc1)C[C@H]1C(=O)C=CC(=O)[C@H]12 | -0.179 |
| COCCOC(=O)N1C(=O)[C@@]2(c3ccccc31)[C@H](C(=O)N1CCN(c3ncccn3)CC1)[C@H]1C(=O)O[C@H](c3ccccc3)[C@H](c3ccccc3)N1[C@@H]2c1ccccc1OCCO | 2.04 |
| COC(=O)[C@@]1(Cc2ccccc2)[C@H]2c3cc(C(=O)N(C)C)n(CCO)c3C[C@H]2CN1C(=O)c1ccccc1 | 0.329 |
| [N-]=[N+]=Nc1ccccc1[C@@H]1OC(c2ccc(OCCCO)cc2)=N[C@]1(Cc1ccccc1)C(=O)NCCN1CCOCC1 | -0.158 |
| COc1cc(C(O)C2C=CC3C(=O)N(c4ccccc4)C(=O)C3N2Nc2ccccc2)cc(OC)c1OC (centres undefined) | 0.499 |
| C=CCC(OC(C)=O)[C@@H]1[C@@H](N(Cc2ccc(-c3ccccc3)cc2)C(=O)c2cccc3ccccc23)c2cc(OCCCO)ccc2N1C(=O)Cc1ccc(OC)cc1 (some centres undefined) | -0.788 |
| Cc1ccc(N2C(=O)c3ccccc3[C@](C)(C(=O)NCCCN(C)C)[C@@H]2c2ccc(CO)cc2)nc1 | -0.764 |
| CCOC(=O)C[C@H]1[C@H](OC(=O)Cc2ccc3c(c2)OCO3)[C@@H](NC(=O)Cc2ccc(OC)cc2)c2cc(OCCCO)ccc2N1C(=O)Cc1ccc(OC)cc1 | -1.62 |
| O=C1N(CCS(=O)(=O)c2ccccc2)c2ccccc2C[C@]12N=C(c1ccc(OCCCO)cc1)O[C@@H]2c1ccccc1 | 2.74 |
| C=CCOC(=O)[C@@H]1[C@H]2C(=O)O[C@H](c3ccccc3)[C@H](c3ccccc3)N2[C@H](c2ccc(OCCOC(=O)[C@H]3C[C@H]4C(=O)N5CCC[C@H]5C(=O)N4[C@H]3c3cccc(OCCO)c3)cc2)[C@@]12C(=O)Nc1ccc(I)cc12 | 1.89 |
| COc1ccc([Si](C)(C)[C@H]2[C@H](CC(=O)N3Cc4ccccc4C[C@H]3CO)O[C@@]3(C(=O)N(c4ccccc4)c4ccccc43)[C@@H]2C)cc1 | 0.578 |
| CCN(CC)c1ccc(N2CC=CC34O[C@@H]5C=CCCOC(=O)C5[C@H]3C(=O)N(C(C)CO)[C@@H]4C2=O)cc1 (some centres undefined) | 0.126 |
| COCCOC(=O)N1C(=O)[C@@]2(c3cc(C#CC4(O)CCCCCC4)ccc31)[C@H](c1ccc(O)cc1)N1[C@H](c3ccccc3)[C@H](c3ccccc3)OC(=O)[C@H]1[C@@H]2C(=O)N1CCCCCCC1 | 0.478 |
| COC(=O)[C@@]1(Cc2ccc(F)cc2)[C@H]2c3cc(C(=O)N(C)C)n(C)c3C[C@H]2CN1C(=O)c1ccccc1 | 0.626 |
